Results on 46 compounds are retold here after PubChem BioAssay AID686996 (Broad Institute, 2013).

Broadly, the inhibition is the change of the read-out against control, counted positive when it falls.

About 1,900 (0.54%) of roughly 350,000 compounds were called active.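 The calls were made as follows: active = mean inhibition across replicates at least about 35%, with every replicate also reaching that limit (limit read from the data); inconclusive = only one of the two criteria met; inactive = neither criterion met.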 What follows is part of a selection rich in actives, with near analogues and random picks from the rest.

This assay deals with Caspase-6 (Homo sapiens) (UniProt P55212). Briefly: inhibition of CASP6 peptide cleavage – biochemical, VEID-R110 fluorescence, single point, set 2, primary screen (AID 686996).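 Also: 0% = median of neutral control wells and 100% = no fluorescence left.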 To be noted: purified caspase-6, Z-VEID-R110 cleavage fluorescence; at 12.5 µM; stronger effect = higher value.
Sequence of Caspase-6 (Homo sapiens) (P55212 24-179 limits assumed): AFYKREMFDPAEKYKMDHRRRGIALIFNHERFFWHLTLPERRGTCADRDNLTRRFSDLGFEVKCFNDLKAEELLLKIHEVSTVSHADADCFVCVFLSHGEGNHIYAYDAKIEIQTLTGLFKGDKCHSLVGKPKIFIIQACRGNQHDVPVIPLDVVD
Sequence of Caspase-6 (Homo sapiens) (P55212 194-293 limits assumed): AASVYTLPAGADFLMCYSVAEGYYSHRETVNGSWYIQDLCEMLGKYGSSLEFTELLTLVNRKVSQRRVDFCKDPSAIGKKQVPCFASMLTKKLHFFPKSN
Consider `C[C@H]1CN([C@@H](C)CO)C(=O)c2cc(-c3ccncc3)cnc2O[C@@H]1CN(C)C(=O)c1cccc(F)c1`, for which the inhibition is 1.35% (inactive).

Turning to `COc1cccc(CNC(=O)[C@H]2CCCN2C(=O)[C@H]2CCCN2C(=O)C2CCCCC2)c1`, the inhibition was 5.61% (inactive).

As to `COc1cc(C(=O)NCC(c2ccco2)N2CCCC2)ccc1OCc1ccccc1` (stereo unspecified), the inhibition was -1.23% (inactive).

With `CCC(C)CN1C(=O)CN(S(C)(=O)=O)CC1(C)C(=O)Nc1ccc2c(c1)OCCO2` (stereo unspecified), the inhibition was 39.7% (active).

For the compound `COc1ccc(C(=O)N2C[C@@H]3[C@H](c4ccccc42)[C@H](CO)N3Cc2ccc3c(c2)OCO3)cc1`, the inhibition was -0.922% (inactive).

For the compound `CN(C)[C@@H]1C(=O)C(C(N)=O)=C(O)[C@@]2(O)C(=O)C3=C(O)c4c(O)ccc(Cl)c4[C@@H](O)[C@H]3C[C@@H]12`, the inhibition was 49.5% (active).

For `CCCN1[C@H](C(=O)N[C@H](C)c2ccccc2)[C@@H](CO)[C@@H]2Cn3c(ccc(-c4ccccc4)c3=O)[C@@H]21`, the inhibition was -1.76% (inactive).

On to `CN(C)CCCNC(=O)C[C@H]1CC[C@H]2[C@@H](COC[C@H](O)CN2C(=O)c2ccncc2)O1`, for which the inhibition was 0.773% (inactive).

As to `O=C1C(Cl)=C(Oc2ccccc2)C(=O)c2ccccc21`, the inhibition was 4.78% (inactive).

Regarding `C=CC1=C(C(=O)O)N2C(=O)[C@@H](NC(=O)/C(=N/OCC(=O)O)c3csc(N)n3)[C@H]2SC1`, the inhibition was 88.2% (active).

As to `COC(=O)C[C@@H]1CC[C@@H]2[C@@H](COc3ccc(NC(=O)C4CCOCC4)cc3C(=O)N2C)O1`, the inhibition was -2.32% (inactive).

As for `C=CCn1c(=S)[nH]c2scc(-c3ccco3)c2c1=O`, the inhibition was 80.7% (active).

On to `O=S(=O)(c1cc(Cl)ccc1Cl)N1CCN(Cc2ccco2)CC1`, for which the inhibition was 4.43% (inactive).

Consider `O=C(NC1=CC(=O)c2ccccc2C1=O)c1ccccc1`, for which the inhibition was 1.17% (inactive).

`O=C(C[C@@H]1C=C[C@H](NC(=O)C2CCOCC2)[C@H](CO)O1)NCc1ccncc1`: the inhibition was -0.812% (inactive).

Turning to `C[C@H](CO)N1C[C@H](C)[C@H](CN(C)Cc2cncnc2)Oc2cc(-c3ccccc3F)ccc2S1(=O)=O`, the inhibition was -1.88% (inactive).

As for `CCNc1ccc(C(=O)OCC(=O)N2c3ccccc3NC(=O)C2(C)C)cc1[N+](=O)[O-]`, the inhibition is -5.89% (inactive).

`Cc1ccc(S(=O)(=O)N2CCN(C(=O)COC(=O)c3c(C)cc(C)cc3C)CC2)c(C)c1`: the inhibition was 0.238% (inactive).

Regarding `COc1ccc(OC)c(/C=C/C(=O)c2ccc3c(c2)OCO3)c1`, the inhibition is 2% (inactive).

In the case of `Oc1ccc(N=Cc2c(O)ccc3ccccc23)cc1`, the inhibition was 36.4% (active).

Take `C[C@@H]1CN([C@H](C)CO)C(=O)c2cc(C#CC3CC3)cnc2O[C@@H]1CN(C)Cc1ccccn1`: the inhibition was -0.477% (inactive).

As for `CCC(=O)N1[C@H](C(=O)NC2CCC2)[C@@H](CO)[C@@H]2Cn3c(cccc3=O)[C@@H]21`, the inhibition is 0.371% (inactive).

Regarding `COc1ccccc1CCC(=O)OCC(=O)N1CCN(S(=O)(=O)c2ccc(C)cc2C)CC1`, the inhibition was 0.558% (inactive).

For `O=C(Nc1nc2ccc([N+](=O)[O-])cc2s1)c1ccncc1`, the inhibition was 65.7% (active).

Consider `O=C(COC(=O)c1cnc(Cl)c(Cl)c1)NCc1ccco1`, for which the inhibition is 10.4% (inactive).

For `O=C(c1ccc2c(c1)OCO2)N1CC(=O)N2[C@H](C1)[C@@H](c1ccc(C#Cc3ccccc3)cc1)[C@@H]2CO`, the inhibition is -1.08% (inactive).

As for `COC(=O)CCCCC1=CCC2C(=O)C=C(O)C2C1` (stereo unspecified), the inhibition is 70.5% (active).

Consider `Cc1n[nH]c(=O)nc1N/N=C/c1cccs1`, for which the inhibition was 0.991% (inactive).

Take `COCCNC(=O)CSc1nc(N)c(NC(=O)c2ccco2)c(=O)[nH]1`: the inhibition was 2.38% (inactive).

With `O=C(Nc1ccc2c(c1)OCCO2)C1CCCC1`, the inhibition is 35.2% (active).

With `COc1ccc(NS(=O)(=O)c2ccc(F)cc2F)cn1`, the inhibition is 1.04% (inactive).

For the compound `COc1ccc(C(=O)COC(=O)c2ccc([N+](=O)[O-])s2)cc1OC`, the inhibition was 0.899% (inactive).

As for `C[C@H]1CN([C@@H](C)CO)C(=O)Cc2cc(NC(=O)CCCCCC(=O)Nc3ccccc3N)ccc2O[C@H]1CN(C)C(=O)Nc1ccc(F)cc1`, the inhibition is 0.452% (inactive).

On to `Cc1cc(C(=O)OCC(=O)N2c3ccccc3NC(=O)C2(C)C)c(C)n1-c1ccccc1`, for which the inhibition was -1.9% (inactive).

Turning to `CN(c1ccccc1)S(=O)(=O)c1cccc(NC(=O)Cc2ccc(Cl)cc2)c1`, the inhibition is -0.727% (inactive).

In the case of `C[C@H](CO)N1C[C@H](C)[C@H](CN(C)C(=O)NC2CCCCC2)Oc2ccc(NC(=O)CCCN(C)C)cc2CC1=O`, the inhibition is 1.62% (inactive).

On to `Cc1cc(C=O)c(C)n1-c1ccc(NC2CCCCC2)c([N+](=O)[O-])c1`, for which the inhibition is -0.869% (inactive).

As to `C[C@H]1CCCCO[C@H](CN(C)C(=O)Nc2ccccc2)[C@@H](C)CN([C@@H](C)CO)C(=O)c2cc(NC(=O)c3ccncc3)ccc2O1`, the inhibition is -0.544% (inactive).

Turning to `C[C@H](CO)N1C[C@H](C)[C@H](CN(C)CC2CCCC2)Oc2ncc(Br)cc2C1=O`, the inhibition is 0.088% (inactive).

Regarding `O=C(C[C@@H]1CC[C@@H]2[C@H](COC[C@H](O)CN2S(=O)(=O)c2ccccc2F)O1)NCc1ccccc1F`, the inhibition is 4.05% (inactive).

Consider `Oc1ccc(/C=N/N(Cc2ccccc2)c2ccccc2)cc1`, for which the inhibition was -0.437% (inactive).

For the compound `C[C@H](NC(=O)C[C@@H]1C[C@@H]2c3cc(NC(=O)Nc4ccc(C(F)(F)F)cc4)ccc3O[C@@H]2[C@H](CO)O1)c1ccccc1`, the inhibition was -2.54% (inactive).

As to `O=C(N[C@H]1CC[C@H](CCNS(=O)(=O)c2ccc(F)cc2)O[C@H]1CO)C1CCCC1`, the inhibition was 2.12% (inactive).

Regarding `O=C(CN1CCN(S(=O)(=O)c2cc(Cl)ccc2Cl)CC1)c1ccc(O)c(O)c1`, the inhibition was 35.7% (active).

With `COC(=O)c1cccc(N2C(=O)C3C4C=CC(CC4)C3C2=O)c1` (stereo unspecified), the inhibition was 3.07% (inactive).

As to `N#C[C@H]1[C@@H](c2ccccc2-c2ccccc2F)[C@@H](CO)N1C(=O)C1CCC1`, the inhibition was -2.32% (inactive).
